Data on four molecules can be found in PubChem BioAssay.

The nature of assay [1]: liver-stage malaria parasite growth inhibition, primary screen, cell-based, HepG2, luciferase luminescence, HepG2 viability (AID 624349).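 Also: 100% = mean of DMSO negative control wells on the same plate.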 To be noted: P. berghei liver stage in HepG2, luciferase luminescence, concentration not given here; parasite load remaining: stronger effect = lower value; viability: measured here: HepG2 viability without parasites.
The nature of assay [2]: stimulators of nuclear beta-catenin in C2C12, primary screen, imaging, WNT3A-conditioned medium, mouse C2C12, NPC library (AID 1117326; in the data active = nuclear beta-catenin stimulation mostly above about 4.2%, no sharp cut-off; inactive = mostly below about 10%). To be noted: stronger effect = higher value.
A short description of assay [3]: stimulators of insulin release from INS-1E, primary screen, cell-based, 5 mM glucose, NPC library (AID 1117329;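 active = compound raises insulin release from rat beta cells at 5 mM glucose, no numeric limit stated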). To be noted: rat INS-1E insulin secretion, at 10 µM, stronger effect = higher value.
The nature of assay [4]: growth inhibition of GSK3B-pretreated HCT116 cells – cell-based, CellTiter-Glo, 0.2 to 20 µM (AID 1117336;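 active = compounds lowering colon cancer cell viability after pretreatment blocking the GSK3B kinase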). To be noted: HCT116 viability after GSK3B inhibitor, at 20 µM, stronger effect = higher value. Background: Cellular ATP, detected with luciferase, serves as a proxy for viable cell number.
The nature of assay [5]: inhibition of endothelial tube formation, primary screen, imaging, VEGF stimulated, CD31 staining, tube area, NPC library (AID 1117340;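 active = compound that reduces growth-factor-driven endothelial tube area in a mixed cell culture, no cutoff stated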). To be noted: VEGF-stimulated ADSC/ECFC co-culture, at 10 µM, stronger effect = higher value.
Assay [6] in a line: glucagon-like peptide 1 release enhancers, primary assay, NCI-H716 cell line, NPC library (AID 1117341;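 active = compound raises GLP1 secretion from the human gut endocrine cells, with no numeric limit stated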). To be noted: NCI-H716 cells, at 10 µM, stronger effect = higher value.
A short description of assay [7]: HCT116 colon cancer cell growth inhibition, primary screen, CellTiter-Glo luminescence, NPC library (AID 1117342;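 active = compounds that lower survival of HCT116 colon cancer cells in the luminescence readout, no numeric limit stated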). To be noted: at 20 µM (top of the series).
Assay [8] in a line: CellTiter-Glo luminescent readout of SW480 viability loss, NPC library primary (AID 1117343;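 active = compounds that lower viability of the colon cancer cells in the luminescence readout, with no numeric limit stated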). To be noted: CellTiter-Glo luminescence; at 20 µM (top of the series).
Assay [9] can be described thus: decreased DLD-1 cellular survival, CellTiter-Glo luminescent readout, NPC compound collection, primary HTS (AID 1117346;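 active = compounds that lower survival of DLD-1 colon cancer cells in the luminescence readout, no cutoff given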). To be noted: DLD-1 viability, CellTiter-Glo luminescence; at 20 µM (top of the series).
The target of assay [10] is 6-phosphogluconate dehydrogenase, decarboxylating (Homo sapiens) (UniProt P52209). In words: 6PGD enzyme inhibitors, primary screen, biochemical, human, recombinant enzyme, NADPH absorbance (AID 1159550;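 active = at least 20% inhibition of 6-phosphogluconate dehydrogenase activity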). To be noted: recombinant 6PGD, NADPH absorbance 341 nm; at 10 µM; stronger effect = higher value.
A short description of assay [11]: differential killing of epithelial or mesenchymal cells, primary screen, imaging, PC-3E GFP, TEM4-18 mCherry, co-culture (AID 1345086;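 active = compounds killing one labelled cell type while sparing the other, by normalised counts and ratio limits, not self-fluorescent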;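 as to all read-outs here: cells exposed to compound for 72 h before imaging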;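 as to red/green cell ratio (normalised): normalised mesenchymal count divided by normalised epithelial count so high means epithelial killing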). To be noted: imaging cell counts, at 1 µM; for red/green cell ratio (normalised): actives lie on both sides.
Assay [12] deals with Aerobactin synthetase IucA (Klebsiella pneumoniae hvKP1). In words: Biochemical IucA enzyme inhibition primary screen of the Spectrum library (AID 1346200; call rule not given here;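 also: 100% = wells without compound and 0% = wells lacking enzyme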). To be noted: malachite green pyrophosphate, A620, at 8 µM, stronger effect = lower value.
Assay [13] addresses NAD(+) hydrolase SARM1 (Homo sapiens) (UniProt Q6SZW1). Kind of assay: SARM1 TIR NADase inhibitors, cell lysate, NAD-Glo luminescence (AID 1508614;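 active = compound whose remaining NAD level is above about 45 nM, limit read from the data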;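 also: higher remaining NAD means stronger inhibition of SARM1 NADase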). To be noted: SAM-TIR HEK293T lysate NADase, at 1 µM, stronger effect = higher value.
Assay [14] can be described thus: suppressors of polyQ aggregation in yeast, 75Q-TubU reporter (AID 1593). To be noted: Yeast 75Q polyglutamine aggregation reporter.
A short description of assay [15]: inhibitors of mitochondrial cytochrome c release, biochemical, purified mitochondria (AID 1603).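 Also: mouse liver mitochondria challenged with calcium chloride; signal normalized to the plate average as 100%.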 To be noted: stronger effect = lower value.
Assay [16] is described as follows: inhibitors of polyQ protein aggregation (AID 1604). To be noted: polyglutamine-induced protein aggregation inhibition assay; stronger effect = higher value; tested at 2.5 µM.
Assay [17] in a line: sensitizers of A549 cells to miR-34 induction, primary screen, imaging, A549 dox-inducible miR-34, nuclei and caspase counts (AID 1347080;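 active = compounds whose cell count with miR-34 switched on is under 0.7 times the count with it off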). To be noted: A549 miR-34 inducible, Hoechst nuclei count, 48 h.
Assay [18] deals with Mitogen-activated protein kinase 7 (Homo sapiens) (UniProt Q13164). Kind of assay: ERK5 transactivation activators in reporter cells, primary screen, cell-based, HTS (AID 1508626;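 active = luciferase signal above three times the same-plate solvent-only control wells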;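 also: luciferase driven by Gal4-ERK5 fusion binding five Gal4 sites before minimal TATA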). To be noted: HeLa Gal4-ERK5 transactivation, 18 h, at 5 µM, stronger effect = higher value.
Assay [19] is described as follows: survival rescue of mitochondrial mutant cells in low glucose, primary screen, MELAS cybrids, Rieske KO mouse fibroblasts, CellTiter-Glo (AID 1508586;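 active = mean z-score across replicates of 1.96 or higher in either the MELAS or the Rieske mutant cell line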;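 also: z relative to plate mean and SD of compound and empty wells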).
[20] abbreviates: measured here: epithelial PC-3E GFP cell survival.
Setting [21] is: measured here: mesenchymal TEM4-18 mCherry cell survival.
[22] abbreviates: measured here: relative caspase fold change +Dox/-Dox.
Setting [23] is: measured here: total cells with miR-34 induction, stronger effect = lower value.
Where [24] appears, read: measured here: total cells without miR-34 induction.

Values joined by “and” are separate entries in the source; they are usually repeats but may differ in a detail not shown here. Equal values may be shown once. Active and inactive are the calls of the source. Rule as the data show it, unless noted: active = parasite load remaining mostly below about 12% (no sharp cut-off); inactive = mostly above about 10%.

Sequence of Mitogen-activated protein kinase 7 (Homo sapiens) (Q13164 whole entry, looked up, the tested form may be a part): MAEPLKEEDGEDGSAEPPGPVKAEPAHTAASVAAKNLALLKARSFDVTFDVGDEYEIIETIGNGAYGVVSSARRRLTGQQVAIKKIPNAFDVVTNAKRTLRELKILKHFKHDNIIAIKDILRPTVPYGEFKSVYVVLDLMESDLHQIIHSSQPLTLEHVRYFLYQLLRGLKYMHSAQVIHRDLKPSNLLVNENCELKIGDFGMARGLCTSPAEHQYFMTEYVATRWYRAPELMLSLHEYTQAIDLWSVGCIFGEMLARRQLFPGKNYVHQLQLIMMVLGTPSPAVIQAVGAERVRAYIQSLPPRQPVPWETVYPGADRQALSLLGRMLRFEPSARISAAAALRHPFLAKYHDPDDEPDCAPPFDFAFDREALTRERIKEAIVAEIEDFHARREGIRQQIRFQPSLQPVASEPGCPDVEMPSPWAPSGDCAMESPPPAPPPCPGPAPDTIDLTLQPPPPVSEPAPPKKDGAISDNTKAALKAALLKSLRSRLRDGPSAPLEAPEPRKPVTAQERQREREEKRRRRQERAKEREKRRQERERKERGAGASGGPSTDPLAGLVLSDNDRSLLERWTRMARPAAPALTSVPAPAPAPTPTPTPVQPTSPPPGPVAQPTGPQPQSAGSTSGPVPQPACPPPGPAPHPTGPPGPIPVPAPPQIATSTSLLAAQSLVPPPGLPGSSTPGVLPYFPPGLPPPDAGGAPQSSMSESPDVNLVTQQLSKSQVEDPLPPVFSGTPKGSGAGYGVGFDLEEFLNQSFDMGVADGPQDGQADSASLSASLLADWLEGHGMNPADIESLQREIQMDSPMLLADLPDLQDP
Sequence of NAD(+) hydrolase SARM1 (Homo sapiens) (Q6SZW1 whole entry, looked up): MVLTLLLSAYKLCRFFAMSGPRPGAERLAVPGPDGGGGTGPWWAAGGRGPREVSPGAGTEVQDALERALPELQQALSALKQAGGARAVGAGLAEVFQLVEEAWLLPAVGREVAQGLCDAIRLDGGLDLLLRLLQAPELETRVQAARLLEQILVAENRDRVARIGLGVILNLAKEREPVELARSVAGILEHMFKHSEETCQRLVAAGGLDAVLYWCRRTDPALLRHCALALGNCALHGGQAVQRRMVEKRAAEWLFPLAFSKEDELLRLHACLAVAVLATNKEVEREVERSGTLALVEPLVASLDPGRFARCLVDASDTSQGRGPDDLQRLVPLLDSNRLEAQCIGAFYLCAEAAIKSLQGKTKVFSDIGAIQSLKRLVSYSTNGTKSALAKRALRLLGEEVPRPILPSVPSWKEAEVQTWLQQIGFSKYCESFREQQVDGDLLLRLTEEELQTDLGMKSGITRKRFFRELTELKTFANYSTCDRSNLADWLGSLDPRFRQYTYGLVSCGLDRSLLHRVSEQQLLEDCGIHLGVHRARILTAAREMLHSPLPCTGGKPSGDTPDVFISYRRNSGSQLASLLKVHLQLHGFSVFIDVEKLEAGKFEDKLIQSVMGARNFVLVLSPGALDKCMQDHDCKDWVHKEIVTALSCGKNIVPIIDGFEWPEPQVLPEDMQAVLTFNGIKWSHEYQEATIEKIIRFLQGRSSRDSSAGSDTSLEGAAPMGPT
Sequence of 6-phosphogluconate dehydrogenase, decarboxylating (Homo sapiens) (P52209 whole entry, looked up): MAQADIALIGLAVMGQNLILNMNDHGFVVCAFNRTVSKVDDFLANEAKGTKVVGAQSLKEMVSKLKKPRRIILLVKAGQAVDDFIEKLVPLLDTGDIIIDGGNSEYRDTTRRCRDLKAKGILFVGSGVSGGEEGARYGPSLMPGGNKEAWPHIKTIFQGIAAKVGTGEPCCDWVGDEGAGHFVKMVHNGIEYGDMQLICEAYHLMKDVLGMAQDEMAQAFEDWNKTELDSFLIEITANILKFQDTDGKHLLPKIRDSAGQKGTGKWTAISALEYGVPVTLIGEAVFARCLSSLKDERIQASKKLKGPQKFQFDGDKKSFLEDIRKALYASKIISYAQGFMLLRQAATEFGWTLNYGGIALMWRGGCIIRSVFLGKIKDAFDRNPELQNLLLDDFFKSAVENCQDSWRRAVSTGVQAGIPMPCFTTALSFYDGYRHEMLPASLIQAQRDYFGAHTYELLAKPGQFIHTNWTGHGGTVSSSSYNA

As to `CC(C)=CC1C(C(=O)OCc2cccc(Oc3ccccc3)c2)C1(C)C` (stereo unspecified), the parasite load remaining in assay [1] was 123% (inactive). The viability in assay [1] was determined as 88.5%. Further, the nuclear beta-catenin stimulation in assay [2] (at 10 µM) is 1.3% (inactive); in assay [2] (stimulation, at 2 µM), 2.5%. For the same molecule, the insulin secretion stimulation in assay [3] was 2.9% (inactive). The viability decrease in assay [4] is -21.3% (inactive). Also, the tube area decrease in assay [5] is -14.2% (inactive). Also, the GLP1 secretion stimulation in [6] was 1.7% (inactive). In [7], the inhibition of viability was 15.9% (inactive). Further, the viability decrease (inhibition) in assay [8] is 16.2% (inactive); in assay [9] it was 31.4% (inactive). In addition, the inhibition in assay [10] is -5.61% (inactive). In addition, the red/green cell ratio (normalised) in assay [11] was 0.95 (inactive). Also, the normalised cell number in assay [11] (setting [20]) is 1.25; in assay [11] (setting [21]), 1.19. In addition, the activity remaining in assay [12] was 99.1% (inactive). Further, the remaining NAD in assay [13] was 10 nM (inactive).

Regarding `CC(=O)[O][Hg][c]1ccccc1`, the score in [14] is -0.45. In assay [15], the cytochrome c release ratio is 1.06. Also, the inhibition of aggregation in [16] is -25.5%. The parasite load remaining in assay [1] was 3.54% (inactive) and -0.265% (inactive). Besides, in assay [1], the viability is 23.1% and 0.225%. Also, the nuclear beta-catenin stimulation in [2] (at 10 µM) was 14.5% (inactive); in assay [2] (stimulation, at 2 µM), 13.2%. The insulin secretion stimulation in assay [3] was 15.9% (inactive). The viability decrease in assay [4] was 103% (active). Besides, the tube area decrease in assay [5] is 110% (active). Further, the GLP1 secretion stimulation in [6] is 49.8% (active). Further, in assay [7], the inhibition of viability is 103% (active). The viability decrease (inhibition) is 144% (active) in assay [8] and 105% (active) in [9]. Moreover, the inhibition in [10] was -9.01% (inactive). Besides, in assay [12], the activity remaining was -6.18% (active). Moreover, the results for the fold change in assay [17] (stronger effect = lower value) and in assay [17] (setting [22]) were 0.775 (inactive) and 1.65, respectively. Besides, the cell count in [17] (setting [23]) came out at 334; in assay [17] (setting [24]) it was 432. In [13], the remaining NAD is 63 nM (active). Further, in [18], the luciferase signal is 32 AU (inactive).

With `NC(=O)c1cc([N+](=O)[O-])cc([N+](=O)[O-])c1`, the score in assay [14] came out at 1.47. For the same molecule, the cytochrome c release ratio in assay [15] came to 0.54. Besides, in assay [16], the inhibition of aggregation was determined as 72.4%. For the same molecule, the parasite load remaining in assay [1] is 66.1% (inactive) and 34.1% (inactive). Moreover, the viability in [1] was 71.7% and 90.1%. Further, the nuclear beta-catenin stimulation was -1.3% (inactive) in [2] (at 10 µM) and -1.6% in assay [2] (stimulation, at 2 µM). In [3], the insulin secretion stimulation was 0.7% (inactive). Besides, in assay [4], the viability decrease is 30.5% (inactive). For the same molecule, in assay [5], the tube area decrease is -14.6% (inactive). For the same molecule, the GLP1 secretion stimulation in [6] was -0.8% (inactive). In assay [7], the inhibition of viability is 37.6% (inactive). The values for the viability decrease (inhibition) in assay [8] and in assay [9] were 67.6% (active) and 6.7% (inactive), respectively. Besides, the inhibition in [10] was 8.1% (inactive). In addition, in assay [11], the red/green cell ratio (normalised) is 0.97 (inactive). The normalised cell number in [11] (setting [20]) amounted to 0.99; in assay [11] (setting [21]), 0.96. Further, the activity remaining in assay [12] is 116% (inactive). Also, the fold change was 0.831 (inactive) in [17] (stronger effect = lower value) and 2.03 in [17] (setting [22]). The cell count in [17] (setting [23]) is 10800; in [17] (setting [24]), 12900. The remaining NAD in assay [13] was 10 nM (inactive). For the same molecule, the luciferase signal in assay [18] is 40 AU (inactive).

For the molecule `O=c1oc2ccccc2c(O)c1Cc1c(O)c2ccccc2oc1=O`, the score in [14] was found to be 0.69. Further, the cytochrome c release ratio in [15] came out at 0.7. For the same molecule, the inhibition of aggregation in [16] amounted to 42.1%. Also, the parasite load remaining in assay [1] was 87.2% (inactive) and 95.3% (inactive) and 51.7% (inactive). Further, in assay [1], the viability was 97.7% and 68.2% and 89.1%. Also, the nuclear beta-catenin stimulation in assay [2] (at 10 µM) was -0.1% (inactive); in [2] (stimulation, at 2 µM), -2.5%. Also, the insulin secretion stimulation in assay [3] is -1% (inactive). Besides, the viability decrease in [4] is 97.6% (active). Also, in [5], the tube area decrease was 26% (inactive). The GLP1 secretion stimulation in assay [6] is -3.4% (inactive). In addition, the inhibition of viability in [7] is 90.5% (active). Further, the viability decrease (inhibition) in assay [8] was 107% (active); in assay [9], 92.1% (active). Moreover, in assay [10], the inhibition was -29.3% (inactive). Besides, in assay [11], the red/green cell ratio (normalised) was 0.99 (inactive). The normalised cell number in [11] (setting [20]) was determined as 1.34; in [11] (setting [21]), 1.32. Besides, the activity remaining in assay [12] is 120% (inactive). Further, the fold change was 0.822 (inactive) and 0.882 (inactive) and 0.865 (inactive) in assay [17] (stronger effect = lower value); 1.17 and 1.33 and 1.22 in assay [17] (setting [22]). In addition, the cell count is 8510 and 8000 and 10400 in [17] (setting [23]); 10300 and 9060 and 12000 in assay [17] (setting [24]). In addition, the z-score in [19] (MELAS cybrid survival, CellTiter-Glo 48 h, stronger effect = higher value) is -0.183 (inactive) and 0.389 (inactive); in assay [19] (Rieske KO mouse fibroblast survival, CellTiter-Glo 72 h), -0.295 and 0.839. Moreover, the remaining NAD in assay [13] is 10 nM (inactive). Further, the luciferase signal in assay [18] was 28 AU (inactive).

The viability is a read-out of living cells in per cent, often relative to untreated cells. The inhibition is the drop in the measured response relative to a control, in per cent.
